The text below walks through data of PubChem BioAssay (EPA / NIEHS).

Records with an inconclusive call do not appear. Active and inactive are the calls of the source. The calls were made as follows: active = hit-call score of the fitted dose curve at least 0.9, where 1 is the maximum; inconclusive = response in the unintended direction; inactive = score below 0.9.

Read-out in the test: organic anion transporter (SLCO1B1), SLCO1B1 (gene 10599)
Briefly: CLD_SLCO1B1_24hr: CellzDirect (CLD) Gene Expression Assay for organic anion transporter (SLCO1B1) at 24 hours (AID 2283690). The protocol: CLD_24hr is a cell-based, multiplexed-readout assay that uses hepatocyte, a human liver primary cell, with measurements taken at 24 hours after chemical dosing in a 96-well plate.CLD_SLCO1B1_24hr is one of 16 assay component(s) measured or calculated from the CLD_24hr assay. It is designed to make measurements of mRNA induction, a form of inducible reporter, as detected with chemiluminescence signals by Quantitative Nuclease Protection Assay (qNPA) technology.Data from the assay component CLD_SLCO1B1_24hr was analyzed at the endpoint, CLD_SLCO1B1_24hr, in the positive analysis fitting direction relative to DMSO as the negative control and baseline of activity. Using a type of inducible reporter, gain-of-signal activity can be used to understand changes in the reporter gene as they relate to the gene SLCO1B1. Furthermore, this assay endpoint can be referred to as a primary readout. To generalize the intended target to other relatable targets, this assay endpoint is annotated to the transporter intended target family, where subfamily is organic anion transporter.
Human hepatocyte cultures were treated daily for two consecutive days with fresh dosing solutions containing appropriate concentrations of the 320 ToxCast chemicals (chemical identities were blinded to CellzDirect and other ToxCast collaborators), vehicle control (0.2% DMSO), and positive control inducers as summarized in Table 1. Due to the large number of treatment groups and chemicals examined, the ToxCast chemicals were divided into two groups (spanning two independent cultures of hepatocytes from separate donor preparations (Hu778: ToxCast plates 1 and 2; Hu776: ToxCast plates 3 and 4). Each preparation of human hepatocyte cultures was treated with respective vehicle control, medium only control, set of six positive controls/reference chemicals for the five hepatic receptor pathways, and a subset of eight of the ToxCast chemicals (indoxacarb, pyrithiobac-sodium, norflurazon, cyhalofop-butyl, methomyl, thiram, acetochlor, and propiconazole). These replicate data, coupled with internal replicates designed within the blinded ToxCast chemical library, provided additional data to evaluate interindividual differences between hepatocyte preparations and their potential impact on chemical profiles.Cell morphology and integrity were evaluated using phase-contrast microscopy as an indicator of hepatocyte cell health (Tyson & Green, 1987). Cultures for each treatment group (i.e., media, vehicle [0.2% DMSO], positive control inducers [multiple concentrations], and the ToxCast chemicals [multiple concentrations]) were observed and cell morphology was assessed relative to vehicle control cultures at each harvest time point (0, 6, 24, or 48 h). […] Images were evaluated at the conclusion of the study to assess changes in cell integrity and account for the effects of chemical exposure on uncharacteristic changes in concentration-dependent gene expression profiles. The results from these determinations of apparent cytotoxicity were annotated (yes/no) alongside the corresponding qNPA data for reference.At the conclusion of each treatment period, hepatocyte cultures (96-well) were washed with 1 volume of HBSS, lysed by addition of 25 ul ArrayPlate lysis buffer (HTG, Tucson, AZ), and 70 ul/well of Denaturation Oil, denatured by incubation at 95C for 10 min, and frozen at approximately -70C until analysis by nuclease protection assay (qNPA) (Roberts et al., 2007). For qNPA analysis, cell lysates were thawed at 50C for approximately 30 min, qNPA probes were added, and samples were incubated at 95C for 10 min to begin the detection process by denaturing the target RNA, dissociating the duplexes and secondary structure hybridization. At the conclusion of the hybridization period, S1 nuclease reagent was added to each sample to digest all nonprotected nucleotides at 50C for 60-90 min. […]
As to `O=C1c2ccccc2C(=O)N1SC(Cl)(Cl)Cl`, the compound was classed as inactive.

On to `COc1cc(OC)nc(NC(=O)NS(=O)(=O)c2cc(NC=O)ccc2C(=O)N(C)C)n1`, for which the call was inactive.

As for `CCc1ccc(C(=O)NN(C(=O)c2cc(C)cc(C)c2)C(C)(C)C)cc1`, the outcome was inactive.

For `CCS(=O)(=O)c1cccnc1S(=O)(=O)NC(=O)Nc1nc(OC)cc(OC)n1`, the outcome was inactive.

With `COC(=O)c1ccccc1S(=O)(=O)NC(=O)Nc1nc(C)nc(OC)n1`, the result was inactive.

For the compound `COC(=O)c1ccccc1S(=O)(=O)NC(=O)N(C)c1nc(C)nc(OC)n1`, the compound was called inactive.

As to `CCN(CC)C(=O)SCc1ccc(Cl)cc1`, the compound was called inactive.

For the compound `N#CN`, the compound was classed as inactive.

Regarding `COP(=S)(OC)Oc1ccc([N+](=O)[O-])cc1`, the call was inactive.

On to `CC1(c2ccc(Oc3ccccc3)cc2)OC(=O)N(Nc2ccccc2)C1=O` (configuration not stated), for which the compound was classed as inactive.

For `O=C(O)C(F)(F)C(F)(F)C(F)(F)C(F)(F)C(F)(F)C(F)(F)C(F)(F)F`, the compound was classed as inactive.

For the compound `Oc1ccc(Cl)cc1Cc1ccccc1`, the call was inactive.

As to `CCOCN(C(=O)CCl)c1c(C)cccc1CC`, the call was inactive.

`Cc1cc(C)nc(NC(=O)NS(=O)(=O)c2ccccc2C(=O)OC2COC2)n1`: the outcome was inactive.

With `CC[C@H](C)[C@H]1O[C@]2(C=C[C@@H]1C)C[C@@H]1C[C@@H](C/C=C(\C)[C@@H](O[C@H]3C[C@H](OC)[C@@H](O[C@H]4C[C@H](OC)[C@@H](O)[C@H](C)O4)[C@H](C)O3)[C@@H](C)/C=C/C=C3\CO[C@@H]4[C@H](O)C(C)=C[C@@H](C(=O)O1)[C@]34O)O2` (tested in a mixture with another compound), the outcome was inactive.

In the case of `CC(C)OC(=O)Nc1cccc(Cl)c1`, the result was inactive.

As to `Oc1cc(Cl)ccc1Oc1ccc(Cl)cc1Cl`, the outcome was inactive.

For the compound `COP(=O)(OC)OC=C(Cl)Cl`, the call was inactive.

As to `CN1CSC(=S)N(C)C1`, the compound was classed as inactive.

Consider `OCCOc1ccccc1`, for which the compound was classed as inactive.

As to `O=C(Nc1ccccc1)Nc1cnns1`, the compound was called inactive.

In the case of `[2H]C1([2H])[n+]2ccccc2-c2cccc[n+]2C1([2H])[2H]`, the result was inactive.
